Source: PubChem BioAssay
Rows were chosen to be rich in hits. Some 3.8% of all compounds tested hit in one or more screens of this group.
TGFb inhibitor – TGF-b pathway inhibition | hit rate 1.2% among 410,000 | HepG2 CAGA-GFP TGF-b/SMAD3 reporter, GFP fluorescence, 18 h; TGF-beta stimulated, 500 pg/mL final | AID 588855 | Potency, µM (highest dose often 46.1 µM), for the others: top-dose activity, negative = inhibition, usual class: inhibitors; note: % is set by controls: 0 for no effect and ±100 for the full control effect; nearly all actives have a fitted effect of over 65% in size
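TGF-beta reporter screen: HEPG2 CAGA-GFP, 1% FBS, 500 pg/mL TGF-beta final, 18 h; per-cell GFP summed per well; curves fitted and categorized by class.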
HT1080 IDH1KD tx – kills HT-1080 cells with IDH1 knockdown | AID 686971 | HT-1080 IDH1 knockdown viability, ATP luminescence, 48 h | Potency, µM (top dose mostly 46.1 µM), for the others: at the top dose activity, negative = toxicity, actives largely listed as cytotoxic | hit rate 2% among 360,000;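 note: 0% = DMSO wells and -100% = cell-free medium wells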
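% activity derives from luminescence (CellTiter-Glo), normalised to DMSO and no-cell wells. HT-1080-IDH1KD cells, 750/well, had 48 h compound exposure at 37 °C.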
S2 tox – viability counter-screen for ATXN expression inhibitors. S2 cells (HEK-293 line with an ATXN2-luciferase reporter) viability, CellTiter-Fluor protease fluorescence, 24 h. Potency, µM (top dose mostly 56.7 µM), most hits filed as cytotoxic. hit rate 0.49% among 400,000. AID 651635; note: nearly all actives have a fitted effect of over 40% in size
HT1080-NT tox – kills 2HG-producing HT-1080-NT fibrosarcoma cells; HT-1080-NT fibrosarcoma viability, CellTiter-Glo ATP luminescence, 48 h; Potency, µM (titrated, usually from 46.1 µM), without a hit: at the highest dose activity, negative = less viability, usual class: cytotoxic; hit rate 1.6% among 360,000; AID 686970;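 note: NT is the 2HG producing partner of a matched IDH1 knockdown line; 0% = DMSO-treated cells and -100% = media-only wells without cells; nearly all actives have a fitted effect of over 55% in size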
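750 cells/well, RPMI + 5% FBS; 2 h settle, compound pin-transfer, 48 h at 37 degrees C. CellTiter-Glo 10 min RT, luminescence. Normalized to DMSO and media-only wells.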
ATXN2 expr inh – reduces ATXN2 reporter expression in HEK-293 cells | HEK-293 ATXN2-luciferase reporter, luminescence, 24 h | Potency, µM (highest dose often 57 µM), without a hit: at the highest dose activity change, negative = inhibition, actives largely listed as inhibitors | hit rate 0.72% among 360,000; note: % is set by controls: 0 for no effect and ±100 for the full control effect; nearly all actives have a fitted effect of over 55% in size
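ATXN2-luciferase reporter cells (luciferase flanked by upstream and downstream ATXN2 gene portions) were treated 24 h at 37 °C with compounds at up to 57 uM. SteadyGlo luminescence gave expression; GF-AFC fluorescence gave viability.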
HepG2 tox – kills HepG2 cells in TGF-b inhibitor counter-screen; HepG2 CAGA-GFP viability, ATP luminescence, 18 h; Potency, µM (doses to about 46.1 µM), without a hit: at the top dose activity change, negative = cytotoxicity, usual class: cytotoxic; hit rate 0.76% among 410,000; AID 588856
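CellTiter-Glo luminescence gave cytotoxicity after 18 hours at 37 degrees C. The cells were HepG2 CAGA-GFP in 1% FBS DMEM, stimulated with 500 pg/mL TGF-beta after compound addition. %Activity was normalised to no-cell wells (complete cell-killing) and DMSO (no toxicity), and curves were fitted and classified.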
* marks the source's active call; other numbers are inactive results; i = inactive; ? = inconclusive; / = not tested or not shown; [ ] = remark or other dose. Calls come from the whole dose curve; as a rule, active = well fitted curve in the direction sought with a large enough effect; inconclusive = small, poorly fitted or top-dose-only effect, or another doubt; inactive = no such curve, though single readings can be large; an effect the other way counts as inactive or inconclusive. Potency is the fitted concentration of half-maximal effect.

SMILES	TGFb inhibitor	HT1080 IDH1KD tx	S2 tox	HT1080-NT tox	ATXN2 expr inh	HepG2 tox
Cc1cnc(NC(=O)c2nn(C)cc2[N+](=O)[O-])s1	?	?	i	?	14%	-1%
CCO[C@H]1OC(C(=O)NCc2nc3ccccc3[nH]2)=C[C@@H](C2CC2)[C@@H]1CCCO	-21%	2.1µM*	?	?	-21%	7%
C#Cc1ccc(NC(=O)C2(C)CCN2C(=O)Cc2ccc(C(C)C)cc2)cc1 (stereo not drawn)	-7%	?	?	?	?	-28%
COC(=O)c1c(C)n(-c2ccccc2)c2ccc(O)cc12	-23%	?	i	11µM*	6%	-6%
Fc1cccc(NC(=S)Nc2ccc(Br)cc2)c1	?	?	i	?	15%	-41%
CC1=CC(C)(C)N(S(=O)(=O)c2ccc(F)cc2)c2ccc(C)cc21	-23%	?	i	7.1µM*	-11%	-42%
O=C(Nc1ccccc1Br)c1cnn2c1NC(=C1CC1)C=C2C(F)F	/	25%	/	2%	/	/
COc1cc2c3nnc(-c4ccc(F)cc4)c-3cn(Cc3ccc(F)cc3)c2cc1OC	40%	?	i	-7%	?	-111%
Cc1ccc(-c2nnn(CC(=O)N(Cc3cccs3)C(C(=O)NC3CCCC3)c3ccncc3)n2)cc1 (stereo not drawn)	?	?	?	16µM*	-5%	-18%
CN(C)CCN(C(=O)c1ccco1)c1nc2cc3c(cc2s1)OCCO3	-10%	-13%	i	-22%	-16%	0%
O=C(Nc1cccc([N+](=O)[O-])c1)c1ccc([N+](=O)[O-])o1	?	?	?	?	/	-63%
Cc1ccnc(NS(=O)(=O)c2ccc(NC(=O)C(C)(C)Oc3ccc(Cl)cc3)cc2)n1	-12%	/	i	/	6%	-3%
COc1cc(C#Cc2c(-c3cncn3C)n(C)c3ccc(-c4ccc(OC)nc4)cc23)cc(OC)c1	?	-7%	?	-22%	28µM*	-30%
O=C(C[n+]1ccccc1Br)c1ccc(F)cc1	12%	/	/	/	/	8%
CC(C)(C)n1ncc2c(=O)n(Cc3cccc(Oc4ccccc4)c3)cnc21	-18%	/	/	/	/	-3%
CC(NC(=O)COC(=O)c1ccco1)c1ccccc1 (stereo not drawn)	-4%	-1%	i	-4%	2%	-9%
CC(/C=C/c1ccc(N(C)C)cc1)=N/N=C1/NC(=O)CC(C(=O)Nc2ccc(Cl)cc2)S1 (stereo not drawn)	10µM*	16µM*	?	?	26%	-38%
O=C1C(C2=C(O)c3ccccc3C2=O)=Nc2ccccc21	268%	?	?	-27%	?	11µM*
CN(C)C(=O)[C@@H]1C[C@@H](Sc2nc3ccccc3[nH]2)CN1Cc1ccnc2ccccc12	/	/	i	/	/	/
COc1ccc(/C=N\NC(=O)c2ccc([N+](=O)[O-])cc2)cc1COc1c(F)c(F)cc(F)c1F	0.35µM*	-4%	i	-2%	-27%	-50%
O=C(/C=C/c1ccc([N+](=O)[O-])s1)N1CCCCC1	13µM*	23µM*	?	?	?	11µM*
CCCCCCCCCC[N+](C)(C)CC/C=C1/c2ccccc2Sc2ccc(Cl)cc21	?	?	7.9µM*	?	/	-107%
Nc1ccc(C(Cc2ccnc3ccccc23)Cc2ccnc3ccccc23)cc1	-11%	/	/	/	/	-27%
O=C(NCC(c1cccs1)S(=O)(=O)c1cccs1)c1ccc(Cl)cc1 (stereo not drawn)	-21%	/	?	/	-25%	-17%
CCOC(=O)c1ccc(N2C(=O)c3n[nH]c(-c4ccco4)c3C2c2ccc(O)c(OCC)c2)cc1 (stereo not drawn)	16µM*	/	?	/	?	-61%
SMILES	TGFb inhibitor	HT1080 IDH1KD tx	S2 tox	HT1080-NT tox	ATXN2 expr inh	HepG2 tox
CC1CCCN(C(=O)N2c3ccccc3Sc3ccccc32)C1 (stereo not drawn)	4%	10µM*	i	?	87%	-14%
CCN(CC)S(=O)(=O)c1ccc(NC(=O)Nc2cccc(C(F)(F)F)c2)cc1	?	?	?	?	20µM*	11µM*
COCC(=O)Nc1cc(C(=O)N2CCN(c3ccc(Cl)cn3)CC2)c2c(c1)nc(C1CCC1)n2C	/	/	i	/	/	/
CSc1ccc2c(c1)C(N1CCN(C)CC1)Cc1ccc(F)cc1S2 (stereo not drawn)	?	?	i	?	/	-130%
O=C(OCn1ncc(Cl)c(Cl)c1=O)c1ccc(C(F)(F)F)cc1	-13%	?	?	?	?	10µM*
CCOc1ccc(-c2cn(-c3ccccc3OC)c(=S)[nH]2)cc1	0%	26µM*	?	?	-5%	5%
CCOC(=O)c1cc(-c2ccccc2)n(CCCC(=O)Nc2ccc(C)c(Cl)c2)c1C	11µM*	/	/	/	/	-28%
CCC1CC=CC2C1C(=O)N(Cc1ccccc1)C2c1ccoc1 (stereo not drawn)	10µM*	/	/	/	/	-100%
Cn1nnnc1SCCCNCc1cc(Br)ccc1OCc1ccccc1F	?	/	/	/	?	-70%
Cc1ccccc1-c1ccc2c(c1)O[C@@H](CN(C)C(=O)Nc1ccc(C(F)(F)F)cc1)[C@H](C)CN([C@@H](C)CO)S2(=O)=O	?	16µM*	?	16µM*	?	-43%
O=C(CC1SC(=O)N(c2ccccc2)C1=O)Nc1ccc(Br)cc1 (stereo not drawn)	-21%	7%	?	12%	-19%	-1%
O=C(CS(=O)(=O)c1ccccc1)Nc1ccc(Cl)cn1	-2%	9%	i	27%	12%	3%
CCOC(=O)N1CCN(Cc2nc(N)nc(Nc3ccc(Oc4ccccc4)cc3)n2)CC1	?	?	?	16µM*	-31%	-5%
O=C(N/N=C/c1ccc([N+](=O)[O-])cc1)c1cc(C2CC2)nc2ccccc12	-20%	23µM*	?	26µM*	?	-72%
CCOc1ccc2nc(N3CCCC(C(=O)NCCCN4C(C)CCCC4C)C3)sc2c1 (stereo not drawn)	-3%	?	?	?	11%	-30%
CCOc1ccc(C(Nc2cccnc2)c2cc(Cl)c3cccnc3c2O)cc1 (stereo not drawn)	?	15µM*	?	-26%	?	-35%
O=C(N/N=C/c1ccc([N+](=O)[O-])o1)c1cc(-c2ccncc2)nc2ccccc12	14%	?	?	4µM*	?	-42%
Cc1ccc(C(N)=O)cc1Nc1nccc(-c2cn(C(C)C)c3cnccc23)n1	/	/	/	/	12µM*	/
CN1CCN(C(=S)NC(=O)c2ccc(C(C)(C)C)cc2)CC1	-16%	-12%	i	-12%	7%	-14%
CCn1c2ccccc2c2nnc(NN)nc21	?	3%	i	-2%	-16%	-20%
